According to PubChem BioAssay (NCATS):
Inconclusive results are not listed. Activity calls are given as the source filed them. Unless noted, the call rests on the fitted dose curve; in most records, active means well fitted curve in the direction sought with a large enough effect; inconclusive means small, poorly fitted or top-dose-only effect, or another doubt; inactive means no such curve, though single readings can be large; an effect the other way counts as inactive or inconclusive.

Columns and labels:
[1] = target: Cytochrome P450 1A2 (Homo sapiens) (UniProt P05177); assay: p450-cyp1a2 (AID 410; calls by dose curve; further: potency means the concentration at half of the fitted maximal effect;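 on activity change, negative = inhibition: -100% = full effect of reference inhibitor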)
Procedure, shortened: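 Luminescent demethylation readout: Luciferin-ME (100uM, equal to Km) turned over by 20nM CYP1A2 for 60 min at room temperature after NADPH regeneration addition, following 10 min compound preincubation. Normalization used 57 uM furafylline as full inhibition.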

[2] = target: Glucocorticoid receptor (Homo sapiens) (UniProt P04150); assay: GR-GFP Redistribution (AID 450;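 active means compounds whose dose series gives a full or clear partial fitted curve of increased nuclear translocation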; further: potency means the concentration at half of the fitted maximal effect); conditions: U2OS GR-GFP nuclear translocation, laser cytometry, 2 h
[3] = target: Glucocorticoid receptor (Homo sapiens) (UniProt P04150); assay: GR-EFC Redistribution (AID 451; calls by dose curve; further: potency means the concentration at half of the fitted maximal effect); conditions: CHO-K1 GR-EFC translocation, beta-gal luminescence, 2 h
Procedure, shortened: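 Translocation of GR-ED fusion to nuclear EA restores b-gal, read by luminescence after 1 h room-temperature detection. Engineered CHO-K1 biosensor cells, 1,000/well, exposed 2 h at 37 C to titrations up to 46 uM final.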

[4] = target: Mitogen-activated protein kinase 10 (Mus musculus) (UniProt Q61831); assay: JNK3 AlphaScreen Assay (AID 530; active means well fitted curve in either direction with a large enough effect, not every such curve was filed as active;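 further: kinase came from lysate of stimulated human HepG2 cells; signal reports phosphorylation of biotinylated GST-cJun 1-79 at Ser73 with 10 µM ATP; on the % scale 0 is the no-effect control and ±100 the full control effect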)
Procedure, shortened: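 qHTS titrations with 15 min compound pre-incubation before adding ATP (10 uM final). Read-out: AlphaScreen of Ser73-phosphorylated biotin-GST-cJun using HepG2 lysate JNK3 activated by IL-1β and TNFα.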

[5] = target: 3',5'-cyclic-AMP phosphodiesterase 4B (Homo sapiens) (UniProt Q07343); assay: qHTS Assay for Inhibitors of PDE-IV (AID 607; active means well fitted activation curve with a large enough effect in the main read-out, with a control signal flat, not every such curve was filed as active; further: % of control where 0% means no effect)
Procedure, shortened: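 ACTOne HEK293 cells carry a modified cAMP-gated CNG channel and express endogenous PDE4; plated 1000 cells/well, compounds up to 22.9 uM final. Membrane-potential dye fluorescence (ex 535/em 590) was read; parental cells received 10 uM forskolin + 100 uM RO 20-1724.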

[6] = target: Cytochrome P450 2C9 (Homo sapiens) (UniProt P11712); assay: qHTS Assay for Inhibitors and Substrates of Cytochrome P450 2C9 (AID 883); further: on the % scale 0 is the no-effect control and ±100 the full control effect; nearly all actives have a fitted effect of over 60% in size
Procedure, shortened: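 Inhibition of CYP2C9 is scored as loss of luminescence, with 57uM sulphaphenazole defining 100% inhibition. Substrate Luciferin-H is used at 100uM, equal to its KM; enzyme at 10nM in 25mM KPO4, 60 min at 37C with NADPH regeneration.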

[7] = target: Cytochrome P450 3A4 (Homo sapiens) (UniProt P08684); assay: qHTS Assay for Inhibitors and Substrates of Cytochrome P450 3A4 (AID 884); further: potency means the concentration at half of the fitted maximal effect; nearly all actives have a fitted effect of over 50% in size
Procedure, shortened: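 Luminescent readout of luciferin produced by CYP3A4 (20 nM) dealkylation of Luciferin-PPXE, 25 uM (its KM). NADPH-driven reaction ran 60 min at RT after 10 min compound preincubation; data scaled to 57 uM ketoconazole as 100% inhibition.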

[8] = target: Cytochrome P450 3A4 (Homo sapiens) (UniProt P08684); assay: qHTS Assay for Activators of Cytochrome P450 3A4 (AID 885); further: nearly all actives have a fitted effect of over 65% in size
Procedure, shortened: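 CYP3A4 activity: Luciferin-PPXE O-dealkylation, 25uM substrate, 200mM KPO4, RT throughout. Read-out is luciferase luminescence; higher values reflect activation.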

[9] = target: Cytochrome P450 2D6 (Homo sapiens) (UniProt P10635); assay: qHTS Assay for Inhibitors and Substrates of Cytochrome P450 2D6 (AID 891);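 further: luciferin methyl ether substrate demethylated by CYP2D6 with NADPH regeneration; on the % scale 0 is the no-effect control and ±100 the full control effect; nearly all actives have a fitted effect of over 60% in size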
Procedure, shortened: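 Luminescent read-out of luciferin formed by 5 nM human CYP2D6 demethylating 30 uM Luciferin-ME EGE (Km level) over 60 min at room temperature after NADPH regeneration addition. Data normalized to full inhibition by 1.43 uM quinidine.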

[10] = target: Cytochrome P450 2C19 (Homo sapiens) (UniProt P33261); assay: qHTS Assay for Inhibitors and Substrates of Cytochrome P450 2C19 (AID 899); further: on the % scale 0 is the no-effect control and ±100 the full control effect; nearly all actives have a fitted effect of over 60% in size
Procedure, shortened: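 5nM enzyme + 10uM Luciferin-H EGE (=KM), 50mM KPO4; cpd pin-transferred, 10 min 37C; NADPH regen, 60 min 37C; stopped w/ luciferin detection reagent, 20 min; luminescence. Normalized to 57uM ketoconazole (AC100).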

[11] = target: DNA dC->dU-editing enzyme APOBEC-3G (Homo sapiens) (UniProt Q9HC16); assay: qHTS for inhibitors of Vif-A3G interactions: Validation (AID 588379); further: 0% is about no effect
Procedure, shortened: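 Yellow fluorescence (Ex 488, Em 500-530) of Vif-coexpressing HeLa A3G-eYFP cells, scanned by Acumen cytometer, reports blocked A3G degradation. Cells plated at 700/well overnight at 37 deg C before compound addition, then a further overnight compound incubation at 37 deg C.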

[12] = system: Zika virus NS2B-NS3 protease; assay: Primary screen GU AMC qHTS for Zika virus inhibitors (AID 1347154);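 further: 0% = no-inhibitor control and -100% = no-enzyme control; nearly all actives have a fitted effect of over 70% in size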
Procedure, shortened: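 Fluorogenic AMC-substrate cleavage by noncovalent NS2B-NS3 protease complex (25 nM, pH 8.0 Tris buffer with Tween 20) followed for 15 minutes at room temperature (~20% conversion). Percent inhibition from ex340/em450 signal change, fitted by 4-parameter Hill equation.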

[13] = target: Ubiquitin carboxyl-terminal hydrolase 1 (Homo sapiens) (UniProt O94782); assay: Inhibitors of USP1/UAF1: Pilot qHTS (AID 504865);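 further: rhodamine fluorescence freed from ubiquitin-rhodamine substrate followed over time; top concentration of the series differs between compounds; on the % scale 0 is the no-effect control and ±100 the full control effect; nearly all actives have a fitted effect of over 35% in size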
Procedure, shortened: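 In 50mM HEPES pH 7.8 containing 0.5mM EDTA, 1mM TCEP, 0.1 mg/ml BSA and 0.01% Tween-20, 1nM USP1/UAF1 is exposed to compound for 15 min, then Ub-Rho (150nM final) is added and fluorescence is read over time.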

[14] = target: Rap guanine nucleotide exchange factor 3 (Homo sapiens) (UniProt O95398); assay: Confirmatory qHTS for antagonist of cAMP-regulated guanine nucleotide exchange factor 3 (EPAC1) (AID 1645880);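 further: plate controls were DMSO only for no effect and full effect of the ATA control for full effect; nearly all actives have a fitted effect of over 55% in size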
Procedure, shortened: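 Released BODIPY-GDP fluoresces less than Rap1-bound BODIPY-GDP; the signal is followed at 480/540 nm at 5-min intervals over 30 min, after 5 min at room temperature. Reactions contain 100 nM EPAC1, 250 nM RAP1B-BODIPY-GDP and 50 uM GDP; results are normalized to ATA and DMSO.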

[15] = target: Rap guanine nucleotide exchange factor 3 (Homo sapiens) (UniProt O95398); assay: Confirmatory qHTS for agonist of cAMP-regulated guanine nucleotide exchange factor 3 (EPAC1) (AID 1645881);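 further: EPAC1 catalysed release of BODIPY-GDP from Rap1B seen as fluorescence loss; 100% = effect of cAMP agonist control; nearly all actives have a fitted effect of over 75% in size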
[16] = target: Rap guanine nucleotide exchange factor 4 (Homo sapiens) (UniProt Q8WZA2); assay: Confirmatory qHTS for agonist of cAMP-regulated guanine nucleotide exchange factor 4 (EPAC2) (AID 1645884);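 further: nucleotide exchange releases bodipy-GDP from Rap1 and this lowers its fluorescence; on the % scale 0 is the no-effect control and ±100 the full control effect; nearly all actives have a fitted effect of over 65% in size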
[17] = target: Rap guanine nucleotide exchange factor 4 (Homo sapiens) (UniProt Q8WZA2); assay: Confirmatory qHTS for antagonist of cAMP-regulated guanine nucleotide exchange factor 4 (EPAC2) (AID 1645885); further: potency means the concentration at half of the fitted maximal effect; nearly all actives have a fitted effect of over 25% in size
[18] = AP1 Signaling Pathway (AID 357; active means well fitted curve in either direction with a large enough effect, not every such curve was filed as active;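 further: ME-180 reporter cells stimulated with EGF at its EC50 level; on the % scale 0 is the no-effect control and ±100 the full control effect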); conditions: ME-180 (cervical carcinoma) AP-1-bla reporter, EGF-induced, beta-lactamase ratio, 5 h; at 38 µM (top of the series)
Procedure, shortened: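 A ratiometric CCF4 readout (405 nm excitation; 460 and 530 nm emission) quantified AP-1-driven beta-lactamase in ME-180 cells after 5 h with compound and EC50 EGF; AC50 values were derived for activators and inhibitors.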

[19] = NFAT Signaling Pathway (AID 444; active means well fitted curve in either direction with a large enough effect, not every such curve was filed as active;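 further: carbachol stimulus at about its EC50 of 1 µM final; on the % scale 0 is the no-effect control and ±100 the full control effect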); conditions: Jurkat NFAT-bla M1, carbachol, beta-lactamase ratio, 5 h; at 38 µM (top of the series)
Procedure, shortened: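 Read-out: CCF4 FRET ratio (460 nm/530 nm) after 1 h RT dye loading, used for %activity and AC50 from titration series. Cells: Jurkat NFAT-β-lactamase/M1 line, treated with compound plus 1 uM carbachol for 5 h, 37 °C.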

[20] = target: Guanine nucleotide-binding protein G(i) subunit alpha-1 (Homo sapiens) (UniProt P63096); assay: qHTS Assay for Inhibitors of RGS12 GoLoco Motif Activity (Green Fluorophore) (AID 879);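 further: 0% = labeled peptide with Gαi1 and full inhibition = labeled peptide alone without protein; negative values mean loss of peptide binding seen as reduced polarization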
Procedure, shortened: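 A drop in FITC polarization marked displacement of the FITC-tagged RGS12 GoLoco peptide (10 nM) from Gαi1 (50 nM). Compounds were incubated 10 min at room temperature in Tris pH 7.5 buffer containing 150 mM NaCl, 0.1 mM GDP and 0.05% NP40; unlabeled peptide titration served as control.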

[21] = qHTS Assay for Identification of Small Molecule Antagonists for NFkB Signaling Pathway (AID 895; active means well fitted inhibition curve with a large enough effect in the signal ratio, with a control signal flat, not every such curve was filed as active; the % refers to the signal ratio; further: potency means the concentration at half of the fitted maximal effect)
Procedure, shortened: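 Beta-lactamase reporter read-out (460 and 530 nm emission ratio, 405 nm excitation, 2 hrs substrate loading RT) after 5 hr stimulation with 10 pM TNF alpha in compound-treated NFkB-bla ME-180 cells in low-serum medium.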

[22] = Confirmation and Secondary Assay for Modulators of Hemoglobin Beta Chain Splicing at IVS2 654 locus (AID 910);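 further: HeLa cells stably carrying EGFP split by mutant beta-globin IVS2-654 intron; % of control where 0% means no effect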
Procedure, shortened: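 Readout: per-well total peak green fluorescence (488 nm ex, 500–520 nm em) from objects 5–250 µm, reflecting correct splicing of an EGFP-654 reporter. Compounds were applied for 2 days at 37 °C to overnight-plated HeLa EGFP-654 cells; controls were DMSO and 500 nM IVS2-654 PNA.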

[23] = Confirmation and Secondary Assay for Modulators of Hemoglobin Beta Chain Splicing at IVS2 705 locus (AID 930);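 further: HeLa cells stably expressing the EGFP-705 splicing reporter; GFP fluorescence per well restored by corrected splicing of the IVS2-705 intron in EGFP; % of control where 0% means no effect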
Procedure, shortened: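 Read-out: total peak GFP fluorescence per well (488 nm excitation, 500-520 nm emission) by laser-scanning cytometry. Cells: HeLa EGFP-705 splicing reporter, 2 days compound exposure in Optimem/2% FCS.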

[24] = target: Muscarinic acetylcholine receptor M1 (Rattus norvegicus) (UniProt P08482); assay: qHTS Assay for Antagonists of Acetylcholine Muscarinic M1 Receptor: Measurement of IP-One Response (AID 944); further: nearly all actives have a fitted effect of over 75% in size
Procedure, shortened: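 IP1 accumulation measured via TR-FRET between d2-IP1 and Eu-cryptate anti-IP1 antibody after carbachol (200 nM, EC80) stimulation for 30 min; rat M1-transfected CHO cells received compound 10 min before agonist.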

[25] = target: alpha-glucosidase (Oryza sativa, rice) (UniProt Q653V4); assay: Counterscreen for Glucocerebrosidase Inhibitors: qHTS Assay for Rice alpha-Glucosidase at pH 5.0 (AID 997);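 further: 0% = full activity with enzyme and -100% = basal without enzyme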
Procedure, shortened: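 Endpoint fluorogenic assay at pH 5.0: compounds (0.7 nM to 77 uM) titrated against 4 nM rice enzyme and 400 uM 4-MU-alpha-glucoside for 20 min at room temperature; NaOH/glycine stop, read ex 365/em 440 nm, Hill-fitted AC50.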

Sequence of DNA dC->dU-editing enzyme APOBEC-3G (Homo sapiens) (Q9HC16 whole entry, looked up): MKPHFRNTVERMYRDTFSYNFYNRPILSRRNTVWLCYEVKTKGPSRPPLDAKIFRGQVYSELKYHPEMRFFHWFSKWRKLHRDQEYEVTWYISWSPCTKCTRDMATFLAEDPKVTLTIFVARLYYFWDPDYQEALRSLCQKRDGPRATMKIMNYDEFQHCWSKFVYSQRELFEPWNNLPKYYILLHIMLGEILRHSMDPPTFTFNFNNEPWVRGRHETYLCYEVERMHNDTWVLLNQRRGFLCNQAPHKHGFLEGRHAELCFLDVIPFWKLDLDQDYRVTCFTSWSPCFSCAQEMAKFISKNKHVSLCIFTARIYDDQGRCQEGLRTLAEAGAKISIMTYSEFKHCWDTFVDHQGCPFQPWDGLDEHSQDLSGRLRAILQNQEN
Sequence of 3',5'-cyclic-AMP phosphodiesterase 4B (Homo sapiens) (Q07343 whole entry, looked up): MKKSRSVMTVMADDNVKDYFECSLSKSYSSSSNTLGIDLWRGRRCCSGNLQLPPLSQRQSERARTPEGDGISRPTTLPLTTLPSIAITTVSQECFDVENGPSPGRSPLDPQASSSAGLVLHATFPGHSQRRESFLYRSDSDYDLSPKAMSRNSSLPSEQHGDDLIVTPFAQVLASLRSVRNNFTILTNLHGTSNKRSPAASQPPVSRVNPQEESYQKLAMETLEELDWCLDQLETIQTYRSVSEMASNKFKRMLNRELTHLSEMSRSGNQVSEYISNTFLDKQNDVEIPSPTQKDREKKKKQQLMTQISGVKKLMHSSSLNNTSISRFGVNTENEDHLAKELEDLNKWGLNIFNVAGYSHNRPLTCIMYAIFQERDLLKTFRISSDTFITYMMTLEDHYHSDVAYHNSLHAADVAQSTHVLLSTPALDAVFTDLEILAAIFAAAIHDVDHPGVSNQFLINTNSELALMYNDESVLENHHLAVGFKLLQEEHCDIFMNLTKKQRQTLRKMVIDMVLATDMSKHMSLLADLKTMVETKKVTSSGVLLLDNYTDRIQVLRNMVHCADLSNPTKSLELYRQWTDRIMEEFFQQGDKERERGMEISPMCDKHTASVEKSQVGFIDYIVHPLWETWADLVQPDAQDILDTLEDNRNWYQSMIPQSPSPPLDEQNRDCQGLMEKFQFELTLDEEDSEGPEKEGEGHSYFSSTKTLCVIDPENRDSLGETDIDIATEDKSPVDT
Sequence of Rap guanine nucleotide exchange factor 3 (Homo sapiens) (O95398 whole entry, looked up): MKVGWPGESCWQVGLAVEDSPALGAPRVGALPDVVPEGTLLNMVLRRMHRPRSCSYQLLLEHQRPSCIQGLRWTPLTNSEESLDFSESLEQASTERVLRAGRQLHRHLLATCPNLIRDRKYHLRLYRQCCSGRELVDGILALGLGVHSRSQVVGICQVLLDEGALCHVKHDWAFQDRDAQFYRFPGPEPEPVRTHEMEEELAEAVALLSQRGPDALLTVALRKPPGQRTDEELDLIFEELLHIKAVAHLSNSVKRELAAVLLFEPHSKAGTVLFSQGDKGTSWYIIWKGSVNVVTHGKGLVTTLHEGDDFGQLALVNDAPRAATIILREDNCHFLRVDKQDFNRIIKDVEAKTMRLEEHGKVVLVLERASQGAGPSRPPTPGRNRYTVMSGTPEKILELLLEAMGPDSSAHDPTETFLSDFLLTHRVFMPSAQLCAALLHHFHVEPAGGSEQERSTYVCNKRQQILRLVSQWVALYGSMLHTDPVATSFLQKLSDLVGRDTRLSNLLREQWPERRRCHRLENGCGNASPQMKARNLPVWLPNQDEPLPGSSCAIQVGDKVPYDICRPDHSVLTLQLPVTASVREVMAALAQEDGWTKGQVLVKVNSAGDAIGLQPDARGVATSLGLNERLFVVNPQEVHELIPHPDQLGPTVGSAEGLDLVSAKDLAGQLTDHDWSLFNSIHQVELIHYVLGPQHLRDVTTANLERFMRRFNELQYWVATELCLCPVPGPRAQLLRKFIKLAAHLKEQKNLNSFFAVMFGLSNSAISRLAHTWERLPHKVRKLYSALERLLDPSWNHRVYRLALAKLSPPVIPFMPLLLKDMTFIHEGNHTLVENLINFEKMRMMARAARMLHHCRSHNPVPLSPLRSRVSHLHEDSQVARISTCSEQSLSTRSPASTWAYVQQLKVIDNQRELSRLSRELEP
Sequence of Rap guanine nucleotide exchange factor 4 (Homo sapiens) (Q8WZA2 whole entry, looked up): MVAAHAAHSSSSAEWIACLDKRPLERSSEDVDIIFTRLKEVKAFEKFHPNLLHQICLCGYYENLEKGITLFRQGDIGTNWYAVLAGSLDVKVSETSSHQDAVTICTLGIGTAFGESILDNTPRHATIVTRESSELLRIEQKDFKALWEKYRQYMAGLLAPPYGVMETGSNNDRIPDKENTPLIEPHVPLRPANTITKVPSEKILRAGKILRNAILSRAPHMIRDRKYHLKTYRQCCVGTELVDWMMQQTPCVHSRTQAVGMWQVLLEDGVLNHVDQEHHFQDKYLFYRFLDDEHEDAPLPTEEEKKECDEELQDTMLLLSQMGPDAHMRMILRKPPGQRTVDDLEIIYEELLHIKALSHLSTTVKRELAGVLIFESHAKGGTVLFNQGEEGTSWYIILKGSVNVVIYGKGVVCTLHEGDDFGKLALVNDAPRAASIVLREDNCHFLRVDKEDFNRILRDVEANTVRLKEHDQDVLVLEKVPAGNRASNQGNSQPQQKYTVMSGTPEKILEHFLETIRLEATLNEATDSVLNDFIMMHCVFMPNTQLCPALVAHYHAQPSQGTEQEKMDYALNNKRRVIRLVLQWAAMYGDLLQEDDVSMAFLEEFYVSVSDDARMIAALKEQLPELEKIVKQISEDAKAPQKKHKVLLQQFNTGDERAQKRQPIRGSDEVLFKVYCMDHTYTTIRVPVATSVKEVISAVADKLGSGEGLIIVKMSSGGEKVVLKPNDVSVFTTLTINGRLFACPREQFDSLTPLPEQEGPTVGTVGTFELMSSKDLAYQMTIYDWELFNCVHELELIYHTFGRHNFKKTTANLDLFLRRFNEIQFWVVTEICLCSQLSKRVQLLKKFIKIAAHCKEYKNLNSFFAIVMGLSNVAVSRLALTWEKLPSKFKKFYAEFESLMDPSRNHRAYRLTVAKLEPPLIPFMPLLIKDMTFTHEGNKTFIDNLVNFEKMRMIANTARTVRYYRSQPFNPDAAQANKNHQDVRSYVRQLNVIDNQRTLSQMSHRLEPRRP
Sequence of Glucocorticoid receptor (Homo sapiens) (P04150 whole entry, looked up, the tested form may be a part): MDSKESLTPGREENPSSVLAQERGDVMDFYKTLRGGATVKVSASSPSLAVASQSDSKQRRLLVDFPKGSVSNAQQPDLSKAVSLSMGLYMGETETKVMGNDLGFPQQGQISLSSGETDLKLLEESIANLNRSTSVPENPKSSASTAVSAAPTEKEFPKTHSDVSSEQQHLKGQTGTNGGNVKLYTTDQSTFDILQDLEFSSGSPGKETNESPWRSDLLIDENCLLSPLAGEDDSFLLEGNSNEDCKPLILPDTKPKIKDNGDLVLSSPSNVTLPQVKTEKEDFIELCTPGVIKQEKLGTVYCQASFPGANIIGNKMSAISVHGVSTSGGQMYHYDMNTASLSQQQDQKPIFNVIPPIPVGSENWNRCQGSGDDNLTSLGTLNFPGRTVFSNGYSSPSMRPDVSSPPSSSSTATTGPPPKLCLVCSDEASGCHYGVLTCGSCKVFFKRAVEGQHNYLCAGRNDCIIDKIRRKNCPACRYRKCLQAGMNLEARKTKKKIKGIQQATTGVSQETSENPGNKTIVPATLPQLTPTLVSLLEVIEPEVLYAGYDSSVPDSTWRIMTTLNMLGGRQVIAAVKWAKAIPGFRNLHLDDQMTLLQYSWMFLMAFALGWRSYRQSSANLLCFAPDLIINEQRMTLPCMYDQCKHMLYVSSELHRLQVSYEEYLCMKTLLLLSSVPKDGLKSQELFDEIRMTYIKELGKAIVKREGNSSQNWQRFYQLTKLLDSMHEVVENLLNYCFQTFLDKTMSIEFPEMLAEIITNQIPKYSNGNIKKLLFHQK
Sequence of Cytochrome P450 3A4 (Homo sapiens) (P08684 whole entry, looked up): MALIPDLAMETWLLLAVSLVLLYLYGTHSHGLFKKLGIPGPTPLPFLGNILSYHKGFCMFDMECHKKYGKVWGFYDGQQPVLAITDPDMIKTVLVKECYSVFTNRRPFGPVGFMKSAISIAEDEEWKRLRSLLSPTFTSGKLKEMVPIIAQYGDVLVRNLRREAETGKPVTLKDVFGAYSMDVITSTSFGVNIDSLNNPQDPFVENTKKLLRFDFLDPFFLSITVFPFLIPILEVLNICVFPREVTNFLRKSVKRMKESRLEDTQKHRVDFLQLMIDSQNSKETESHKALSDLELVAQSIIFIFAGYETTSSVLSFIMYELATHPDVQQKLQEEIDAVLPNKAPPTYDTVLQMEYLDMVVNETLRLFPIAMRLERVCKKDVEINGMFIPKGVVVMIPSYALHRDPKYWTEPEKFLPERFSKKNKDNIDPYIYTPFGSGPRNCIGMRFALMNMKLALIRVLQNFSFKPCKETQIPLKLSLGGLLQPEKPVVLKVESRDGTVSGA
Sequence of Cytochrome P450 1A2 (Homo sapiens) (P05177 whole entry, looked up): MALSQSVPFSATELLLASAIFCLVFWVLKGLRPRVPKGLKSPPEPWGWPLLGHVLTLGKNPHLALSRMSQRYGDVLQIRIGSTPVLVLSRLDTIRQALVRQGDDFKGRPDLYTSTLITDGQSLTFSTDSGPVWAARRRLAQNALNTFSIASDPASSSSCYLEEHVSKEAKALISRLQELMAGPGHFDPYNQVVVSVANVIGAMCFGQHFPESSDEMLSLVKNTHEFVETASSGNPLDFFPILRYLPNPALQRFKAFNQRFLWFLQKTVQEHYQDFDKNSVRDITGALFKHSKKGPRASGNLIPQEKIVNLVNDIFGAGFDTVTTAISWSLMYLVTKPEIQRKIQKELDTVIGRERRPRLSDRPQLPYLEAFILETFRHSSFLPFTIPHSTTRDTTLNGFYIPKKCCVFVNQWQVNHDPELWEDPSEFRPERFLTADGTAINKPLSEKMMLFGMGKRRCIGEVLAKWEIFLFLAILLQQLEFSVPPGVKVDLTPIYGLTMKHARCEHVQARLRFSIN

Cc1ccc(C(=O)Cn2c3c(sc2=N)CCCC3)cc1
inactive: Potency [2] > 46 µM | Potency [3] > 46 µM | Potency [4] | Potency [5] | Potency [6] | Potency [8] | Potency [9] | Potency [10] | Potency [11] | Potency [12]
active: Potency [1] 1 µM | Potency [7] 6.31 µM

CC[C@]1(c2ncc[nH]2)Cc2ccccc2O1
active: Potency [17] 44.1 µM
inactive: Potency [1] | Potency [2] > 46 µM | Potency [3] > 46 µM | Potency [4] | Potency [13] | Potency [11] | Potency [12] | Potency [14] | outcome [15] | outcome [16]

COCCOC(=O)C1=C(C)NC(C)=C(C(=O)OC(C)C)[C@@H]1c1cccc([N+](=O)[O-])c1
active: Potency [21] 7.08 µM
inactive: activity change, negative = inhibition [18] -20.1% | activity change, negative = inhibition [19] -10.3% | Potency [2] > 46 µM | Potency [3] > 46 µM | Potency [5] | outcome [20] | outcome [22] | outcome [23] | Potency [24] | outcome [25] | Potency [11] | Potency [12] | outcome [15] | outcome [16]
